According to the supplement of paper PMC11732987, “Enantioselective OTUD7B fragment discovery through chemoproteomics screening and high-throughput optimisation” (Communications Chemistry, 2025):

Legend:
Assay in all cases: log2 ratio of Biotin-Ahx-Ub-VS probe labelling (fragment/DMSO); higher = less target engagement (more negative = stronger competition), active = hit call of the paper (q ≤ 0.05, log2 ratio ≤ -1)
Details in all cases: compound concentration: 200 uM; treatment time: 3 h
USP42 = molecular target: T1, USP42 (UniProt Q9H9J4)
T1 sequence (whole entry): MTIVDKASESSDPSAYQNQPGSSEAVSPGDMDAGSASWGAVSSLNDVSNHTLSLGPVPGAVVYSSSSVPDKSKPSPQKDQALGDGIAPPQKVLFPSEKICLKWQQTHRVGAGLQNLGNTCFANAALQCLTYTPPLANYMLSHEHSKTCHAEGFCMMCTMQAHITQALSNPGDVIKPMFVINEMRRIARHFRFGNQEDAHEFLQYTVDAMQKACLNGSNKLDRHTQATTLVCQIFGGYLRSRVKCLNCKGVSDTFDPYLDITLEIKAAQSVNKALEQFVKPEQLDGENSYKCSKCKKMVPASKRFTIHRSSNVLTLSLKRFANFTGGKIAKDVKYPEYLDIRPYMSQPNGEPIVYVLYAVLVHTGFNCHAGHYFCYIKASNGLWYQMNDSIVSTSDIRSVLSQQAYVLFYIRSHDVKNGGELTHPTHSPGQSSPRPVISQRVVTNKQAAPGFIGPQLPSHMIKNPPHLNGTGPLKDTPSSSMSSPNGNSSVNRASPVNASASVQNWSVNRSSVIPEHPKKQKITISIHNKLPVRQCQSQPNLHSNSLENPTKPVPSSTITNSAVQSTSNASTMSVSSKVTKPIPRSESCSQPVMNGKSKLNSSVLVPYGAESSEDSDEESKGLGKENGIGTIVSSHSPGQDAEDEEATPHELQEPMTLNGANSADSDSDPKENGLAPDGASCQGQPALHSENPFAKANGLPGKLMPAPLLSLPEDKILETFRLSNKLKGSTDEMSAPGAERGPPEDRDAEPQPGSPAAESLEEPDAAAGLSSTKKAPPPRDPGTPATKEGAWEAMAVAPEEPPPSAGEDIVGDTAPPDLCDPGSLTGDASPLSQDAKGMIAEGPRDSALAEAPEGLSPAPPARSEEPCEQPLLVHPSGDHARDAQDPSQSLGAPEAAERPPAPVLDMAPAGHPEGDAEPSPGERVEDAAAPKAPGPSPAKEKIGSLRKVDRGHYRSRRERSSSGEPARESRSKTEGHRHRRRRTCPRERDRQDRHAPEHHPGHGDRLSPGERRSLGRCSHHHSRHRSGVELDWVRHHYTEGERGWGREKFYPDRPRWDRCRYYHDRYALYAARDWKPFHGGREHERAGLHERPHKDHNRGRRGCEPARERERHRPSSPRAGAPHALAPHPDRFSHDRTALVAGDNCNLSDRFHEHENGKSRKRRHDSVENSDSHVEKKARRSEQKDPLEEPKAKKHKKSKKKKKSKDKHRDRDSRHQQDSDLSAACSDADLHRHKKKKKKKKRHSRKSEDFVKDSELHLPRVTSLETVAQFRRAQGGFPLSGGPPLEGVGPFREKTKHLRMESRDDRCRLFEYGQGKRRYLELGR
Method in brief: (§1)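 HEK293T lysate, 495 µg per sample in Tris/CHAPS/IGEPAL buffer with protease inhibitors, was treated in triplicate with fragment at 200 µM or vehicle for 3 h and then with Biotin-Ahx-Ub-VS at 0.5 µM final for 1 h. Labelled DUBs were NeutrAvidin-enriched, digested with LysC and trypsin, and run by diaPASEF LC-MS/MS. Spectronaut label-free quantities were global-median-normalised, and values are average log2 fragment/vehicle ratios by unpaired t-test on proteins with ≥2 unique peptides.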

USP46 = USP46 (UniProt P62068)
USP46, sequence (P62068 whole entry): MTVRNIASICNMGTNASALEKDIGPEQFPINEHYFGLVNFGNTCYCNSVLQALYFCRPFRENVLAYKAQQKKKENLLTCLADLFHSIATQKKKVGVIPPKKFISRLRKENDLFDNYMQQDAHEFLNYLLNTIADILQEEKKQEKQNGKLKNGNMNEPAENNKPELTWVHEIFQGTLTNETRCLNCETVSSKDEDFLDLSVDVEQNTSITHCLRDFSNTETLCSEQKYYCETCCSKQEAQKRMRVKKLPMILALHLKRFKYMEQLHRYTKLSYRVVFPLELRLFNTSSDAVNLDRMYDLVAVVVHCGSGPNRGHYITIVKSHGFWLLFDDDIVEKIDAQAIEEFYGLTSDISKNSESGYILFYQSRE
Method in brief: as §1

USP47 = molecular target: T2, USP47 (UniProt Q96K76)
T2 sequence (whole entry): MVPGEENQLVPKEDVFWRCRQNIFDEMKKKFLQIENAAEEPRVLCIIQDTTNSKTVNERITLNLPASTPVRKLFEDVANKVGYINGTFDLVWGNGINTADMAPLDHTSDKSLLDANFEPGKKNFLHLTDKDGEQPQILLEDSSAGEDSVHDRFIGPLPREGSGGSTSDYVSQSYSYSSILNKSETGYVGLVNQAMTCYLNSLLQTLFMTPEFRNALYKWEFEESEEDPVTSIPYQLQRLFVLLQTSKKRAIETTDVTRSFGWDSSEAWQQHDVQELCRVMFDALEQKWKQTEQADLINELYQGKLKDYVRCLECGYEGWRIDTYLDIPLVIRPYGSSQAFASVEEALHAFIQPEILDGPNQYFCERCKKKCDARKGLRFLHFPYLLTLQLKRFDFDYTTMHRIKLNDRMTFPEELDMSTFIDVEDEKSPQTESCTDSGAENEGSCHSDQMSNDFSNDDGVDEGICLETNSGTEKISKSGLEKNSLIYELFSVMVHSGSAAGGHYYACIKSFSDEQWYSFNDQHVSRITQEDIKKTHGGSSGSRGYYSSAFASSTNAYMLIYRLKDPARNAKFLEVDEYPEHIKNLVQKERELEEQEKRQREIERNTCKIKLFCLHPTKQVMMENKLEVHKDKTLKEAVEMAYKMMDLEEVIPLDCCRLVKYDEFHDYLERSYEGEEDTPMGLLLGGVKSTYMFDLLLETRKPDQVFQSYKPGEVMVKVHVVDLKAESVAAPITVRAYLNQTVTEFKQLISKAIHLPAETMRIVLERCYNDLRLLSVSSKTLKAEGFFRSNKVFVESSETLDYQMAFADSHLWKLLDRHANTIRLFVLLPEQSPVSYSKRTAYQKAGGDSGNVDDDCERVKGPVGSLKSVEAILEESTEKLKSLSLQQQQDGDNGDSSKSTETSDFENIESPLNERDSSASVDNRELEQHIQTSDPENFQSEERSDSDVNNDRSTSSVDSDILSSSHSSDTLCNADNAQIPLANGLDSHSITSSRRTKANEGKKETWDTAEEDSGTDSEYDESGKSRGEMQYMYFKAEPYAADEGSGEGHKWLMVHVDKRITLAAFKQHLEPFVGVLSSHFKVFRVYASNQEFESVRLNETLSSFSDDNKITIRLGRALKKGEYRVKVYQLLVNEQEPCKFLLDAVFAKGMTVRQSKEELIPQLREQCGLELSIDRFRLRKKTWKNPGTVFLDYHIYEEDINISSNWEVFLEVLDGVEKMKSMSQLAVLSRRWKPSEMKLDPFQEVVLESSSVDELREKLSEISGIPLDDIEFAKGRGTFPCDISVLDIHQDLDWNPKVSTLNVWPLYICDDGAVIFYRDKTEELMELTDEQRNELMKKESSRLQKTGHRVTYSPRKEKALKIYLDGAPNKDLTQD
Method in brief: as §1

USP48 = molecular target: T3, USP48 (UniProt Q86UV5)
T3 sequence (whole entry): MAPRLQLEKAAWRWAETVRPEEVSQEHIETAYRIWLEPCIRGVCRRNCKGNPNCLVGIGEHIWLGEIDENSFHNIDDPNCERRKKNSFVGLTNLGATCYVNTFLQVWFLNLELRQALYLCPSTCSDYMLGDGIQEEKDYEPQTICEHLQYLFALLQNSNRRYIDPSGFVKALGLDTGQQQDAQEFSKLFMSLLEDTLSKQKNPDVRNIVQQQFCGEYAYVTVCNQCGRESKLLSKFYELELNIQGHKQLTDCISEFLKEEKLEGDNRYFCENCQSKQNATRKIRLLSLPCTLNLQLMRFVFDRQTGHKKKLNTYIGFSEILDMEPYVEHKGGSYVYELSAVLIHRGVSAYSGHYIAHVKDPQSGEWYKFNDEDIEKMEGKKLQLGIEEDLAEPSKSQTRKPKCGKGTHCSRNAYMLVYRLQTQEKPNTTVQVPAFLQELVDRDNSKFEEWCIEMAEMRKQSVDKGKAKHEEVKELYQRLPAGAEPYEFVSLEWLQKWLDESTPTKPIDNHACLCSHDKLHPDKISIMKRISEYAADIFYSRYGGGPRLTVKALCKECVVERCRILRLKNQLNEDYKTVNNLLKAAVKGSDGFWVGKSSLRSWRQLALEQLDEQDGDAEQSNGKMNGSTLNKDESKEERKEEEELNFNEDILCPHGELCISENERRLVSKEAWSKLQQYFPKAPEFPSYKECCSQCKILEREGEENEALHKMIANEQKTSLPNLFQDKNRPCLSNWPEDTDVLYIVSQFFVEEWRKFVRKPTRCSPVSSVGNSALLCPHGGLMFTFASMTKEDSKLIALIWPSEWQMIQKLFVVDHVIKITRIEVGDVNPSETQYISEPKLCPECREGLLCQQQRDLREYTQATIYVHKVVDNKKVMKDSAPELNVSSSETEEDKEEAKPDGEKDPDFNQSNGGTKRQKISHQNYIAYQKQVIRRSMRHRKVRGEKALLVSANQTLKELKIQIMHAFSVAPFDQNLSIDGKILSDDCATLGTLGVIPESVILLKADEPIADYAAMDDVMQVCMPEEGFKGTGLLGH
Method in brief: as §1

USP5 = molecular target: T4, USP5 (UniProt P45974)
T4 sequence (whole entry): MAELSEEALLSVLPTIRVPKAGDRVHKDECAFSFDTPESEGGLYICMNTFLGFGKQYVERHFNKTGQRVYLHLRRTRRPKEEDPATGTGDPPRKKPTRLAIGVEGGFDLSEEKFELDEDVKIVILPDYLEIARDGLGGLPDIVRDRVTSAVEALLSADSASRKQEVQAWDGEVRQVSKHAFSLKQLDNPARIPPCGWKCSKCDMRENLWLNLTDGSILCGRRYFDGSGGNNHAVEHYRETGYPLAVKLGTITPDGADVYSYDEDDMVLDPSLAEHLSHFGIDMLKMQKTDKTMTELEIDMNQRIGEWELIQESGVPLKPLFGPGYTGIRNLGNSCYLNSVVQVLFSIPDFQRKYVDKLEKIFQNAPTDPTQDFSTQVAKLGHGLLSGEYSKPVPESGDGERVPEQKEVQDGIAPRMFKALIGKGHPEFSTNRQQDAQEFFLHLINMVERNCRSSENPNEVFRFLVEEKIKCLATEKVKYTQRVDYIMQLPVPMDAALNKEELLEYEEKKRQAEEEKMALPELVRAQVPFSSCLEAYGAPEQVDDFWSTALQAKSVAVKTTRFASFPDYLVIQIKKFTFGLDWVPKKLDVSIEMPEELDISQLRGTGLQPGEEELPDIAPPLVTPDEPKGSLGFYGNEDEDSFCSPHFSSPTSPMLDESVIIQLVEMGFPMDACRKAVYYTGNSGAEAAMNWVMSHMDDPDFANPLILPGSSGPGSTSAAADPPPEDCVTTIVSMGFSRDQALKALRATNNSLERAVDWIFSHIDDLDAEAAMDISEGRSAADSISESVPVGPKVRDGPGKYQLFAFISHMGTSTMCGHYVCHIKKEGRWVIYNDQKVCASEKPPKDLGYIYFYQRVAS
Method in brief: as §1

USP54 = USP54 (UniProt Q70EL1)
USP54, sequence (Q70EL1 whole entry): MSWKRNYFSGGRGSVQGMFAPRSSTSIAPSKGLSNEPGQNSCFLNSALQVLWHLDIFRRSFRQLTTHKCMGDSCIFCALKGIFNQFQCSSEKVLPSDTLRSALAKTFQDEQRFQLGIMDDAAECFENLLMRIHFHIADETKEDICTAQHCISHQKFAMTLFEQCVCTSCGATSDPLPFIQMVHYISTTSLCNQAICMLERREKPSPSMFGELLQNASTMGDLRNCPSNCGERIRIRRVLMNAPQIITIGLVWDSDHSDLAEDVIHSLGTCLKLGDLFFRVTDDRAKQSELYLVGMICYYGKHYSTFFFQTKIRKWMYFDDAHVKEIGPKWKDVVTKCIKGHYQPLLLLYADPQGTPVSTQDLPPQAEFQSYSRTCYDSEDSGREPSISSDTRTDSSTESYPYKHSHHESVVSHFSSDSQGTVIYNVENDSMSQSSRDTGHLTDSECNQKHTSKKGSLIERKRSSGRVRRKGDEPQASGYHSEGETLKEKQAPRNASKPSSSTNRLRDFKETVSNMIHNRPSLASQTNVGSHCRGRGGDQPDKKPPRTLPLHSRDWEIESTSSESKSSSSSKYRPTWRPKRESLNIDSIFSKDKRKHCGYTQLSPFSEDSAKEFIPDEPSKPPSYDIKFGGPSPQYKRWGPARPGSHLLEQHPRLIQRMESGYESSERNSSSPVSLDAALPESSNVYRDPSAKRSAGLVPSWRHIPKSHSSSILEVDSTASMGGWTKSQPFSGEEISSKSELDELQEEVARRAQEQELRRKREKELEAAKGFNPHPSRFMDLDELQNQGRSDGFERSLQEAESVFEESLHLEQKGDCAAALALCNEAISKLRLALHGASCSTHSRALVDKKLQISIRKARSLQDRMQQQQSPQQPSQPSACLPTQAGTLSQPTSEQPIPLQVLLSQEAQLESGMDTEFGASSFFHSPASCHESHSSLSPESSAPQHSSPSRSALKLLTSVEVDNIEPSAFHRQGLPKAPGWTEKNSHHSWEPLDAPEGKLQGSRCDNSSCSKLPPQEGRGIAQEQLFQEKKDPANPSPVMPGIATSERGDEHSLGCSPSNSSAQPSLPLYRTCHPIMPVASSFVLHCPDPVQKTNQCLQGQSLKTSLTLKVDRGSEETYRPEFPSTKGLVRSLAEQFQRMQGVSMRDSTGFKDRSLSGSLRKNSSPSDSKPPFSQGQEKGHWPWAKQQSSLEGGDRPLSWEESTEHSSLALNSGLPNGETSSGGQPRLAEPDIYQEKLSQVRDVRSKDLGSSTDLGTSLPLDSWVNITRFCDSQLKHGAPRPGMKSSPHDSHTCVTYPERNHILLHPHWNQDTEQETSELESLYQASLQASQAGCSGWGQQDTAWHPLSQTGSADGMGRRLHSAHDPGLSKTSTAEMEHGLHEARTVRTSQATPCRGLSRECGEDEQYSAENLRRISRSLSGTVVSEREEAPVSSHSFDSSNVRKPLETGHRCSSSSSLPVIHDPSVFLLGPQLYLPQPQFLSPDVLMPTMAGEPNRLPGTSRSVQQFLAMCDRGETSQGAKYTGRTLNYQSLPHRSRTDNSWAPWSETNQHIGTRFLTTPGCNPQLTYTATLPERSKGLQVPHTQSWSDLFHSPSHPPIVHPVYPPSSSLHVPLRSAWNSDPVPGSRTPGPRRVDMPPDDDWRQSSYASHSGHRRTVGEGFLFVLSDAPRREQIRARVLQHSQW
Method in brief: as §1

USP7 = USP7 (UniProt Q93009)
Method in brief: as §1

USP8 = molecular target: T5, USP8 (UniProt P40818)
T5 sequence (whole entry): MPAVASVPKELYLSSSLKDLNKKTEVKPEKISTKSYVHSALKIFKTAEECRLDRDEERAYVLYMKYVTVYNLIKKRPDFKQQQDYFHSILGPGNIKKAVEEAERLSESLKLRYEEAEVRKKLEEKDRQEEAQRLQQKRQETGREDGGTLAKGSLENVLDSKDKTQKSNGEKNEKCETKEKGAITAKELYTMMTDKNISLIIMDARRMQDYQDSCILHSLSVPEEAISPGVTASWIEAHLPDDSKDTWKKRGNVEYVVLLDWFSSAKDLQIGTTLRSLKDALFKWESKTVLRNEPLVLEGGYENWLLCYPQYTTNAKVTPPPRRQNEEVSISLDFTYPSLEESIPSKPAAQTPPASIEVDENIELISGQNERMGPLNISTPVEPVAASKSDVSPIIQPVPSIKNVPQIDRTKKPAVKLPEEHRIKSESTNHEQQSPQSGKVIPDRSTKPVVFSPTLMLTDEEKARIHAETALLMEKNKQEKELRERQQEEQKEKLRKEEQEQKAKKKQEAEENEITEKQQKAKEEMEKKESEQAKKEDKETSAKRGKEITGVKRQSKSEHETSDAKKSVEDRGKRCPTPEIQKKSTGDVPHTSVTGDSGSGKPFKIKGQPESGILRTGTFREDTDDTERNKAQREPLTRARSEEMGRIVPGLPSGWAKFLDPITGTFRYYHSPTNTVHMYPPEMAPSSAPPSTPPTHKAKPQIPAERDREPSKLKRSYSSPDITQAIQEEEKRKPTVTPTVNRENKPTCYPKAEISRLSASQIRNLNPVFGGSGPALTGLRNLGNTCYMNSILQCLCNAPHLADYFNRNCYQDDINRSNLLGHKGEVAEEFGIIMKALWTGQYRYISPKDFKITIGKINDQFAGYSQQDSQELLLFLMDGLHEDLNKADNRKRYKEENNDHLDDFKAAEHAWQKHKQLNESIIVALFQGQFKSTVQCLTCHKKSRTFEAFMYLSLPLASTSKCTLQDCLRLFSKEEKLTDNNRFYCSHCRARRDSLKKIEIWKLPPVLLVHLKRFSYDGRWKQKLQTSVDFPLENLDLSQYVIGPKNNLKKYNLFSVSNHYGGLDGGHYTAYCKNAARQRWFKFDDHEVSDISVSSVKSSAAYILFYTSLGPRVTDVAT
Method in brief: as §1

USP9X = USP9X (UniProt Q93008)
USP9X, sequence (Q93008 whole entry): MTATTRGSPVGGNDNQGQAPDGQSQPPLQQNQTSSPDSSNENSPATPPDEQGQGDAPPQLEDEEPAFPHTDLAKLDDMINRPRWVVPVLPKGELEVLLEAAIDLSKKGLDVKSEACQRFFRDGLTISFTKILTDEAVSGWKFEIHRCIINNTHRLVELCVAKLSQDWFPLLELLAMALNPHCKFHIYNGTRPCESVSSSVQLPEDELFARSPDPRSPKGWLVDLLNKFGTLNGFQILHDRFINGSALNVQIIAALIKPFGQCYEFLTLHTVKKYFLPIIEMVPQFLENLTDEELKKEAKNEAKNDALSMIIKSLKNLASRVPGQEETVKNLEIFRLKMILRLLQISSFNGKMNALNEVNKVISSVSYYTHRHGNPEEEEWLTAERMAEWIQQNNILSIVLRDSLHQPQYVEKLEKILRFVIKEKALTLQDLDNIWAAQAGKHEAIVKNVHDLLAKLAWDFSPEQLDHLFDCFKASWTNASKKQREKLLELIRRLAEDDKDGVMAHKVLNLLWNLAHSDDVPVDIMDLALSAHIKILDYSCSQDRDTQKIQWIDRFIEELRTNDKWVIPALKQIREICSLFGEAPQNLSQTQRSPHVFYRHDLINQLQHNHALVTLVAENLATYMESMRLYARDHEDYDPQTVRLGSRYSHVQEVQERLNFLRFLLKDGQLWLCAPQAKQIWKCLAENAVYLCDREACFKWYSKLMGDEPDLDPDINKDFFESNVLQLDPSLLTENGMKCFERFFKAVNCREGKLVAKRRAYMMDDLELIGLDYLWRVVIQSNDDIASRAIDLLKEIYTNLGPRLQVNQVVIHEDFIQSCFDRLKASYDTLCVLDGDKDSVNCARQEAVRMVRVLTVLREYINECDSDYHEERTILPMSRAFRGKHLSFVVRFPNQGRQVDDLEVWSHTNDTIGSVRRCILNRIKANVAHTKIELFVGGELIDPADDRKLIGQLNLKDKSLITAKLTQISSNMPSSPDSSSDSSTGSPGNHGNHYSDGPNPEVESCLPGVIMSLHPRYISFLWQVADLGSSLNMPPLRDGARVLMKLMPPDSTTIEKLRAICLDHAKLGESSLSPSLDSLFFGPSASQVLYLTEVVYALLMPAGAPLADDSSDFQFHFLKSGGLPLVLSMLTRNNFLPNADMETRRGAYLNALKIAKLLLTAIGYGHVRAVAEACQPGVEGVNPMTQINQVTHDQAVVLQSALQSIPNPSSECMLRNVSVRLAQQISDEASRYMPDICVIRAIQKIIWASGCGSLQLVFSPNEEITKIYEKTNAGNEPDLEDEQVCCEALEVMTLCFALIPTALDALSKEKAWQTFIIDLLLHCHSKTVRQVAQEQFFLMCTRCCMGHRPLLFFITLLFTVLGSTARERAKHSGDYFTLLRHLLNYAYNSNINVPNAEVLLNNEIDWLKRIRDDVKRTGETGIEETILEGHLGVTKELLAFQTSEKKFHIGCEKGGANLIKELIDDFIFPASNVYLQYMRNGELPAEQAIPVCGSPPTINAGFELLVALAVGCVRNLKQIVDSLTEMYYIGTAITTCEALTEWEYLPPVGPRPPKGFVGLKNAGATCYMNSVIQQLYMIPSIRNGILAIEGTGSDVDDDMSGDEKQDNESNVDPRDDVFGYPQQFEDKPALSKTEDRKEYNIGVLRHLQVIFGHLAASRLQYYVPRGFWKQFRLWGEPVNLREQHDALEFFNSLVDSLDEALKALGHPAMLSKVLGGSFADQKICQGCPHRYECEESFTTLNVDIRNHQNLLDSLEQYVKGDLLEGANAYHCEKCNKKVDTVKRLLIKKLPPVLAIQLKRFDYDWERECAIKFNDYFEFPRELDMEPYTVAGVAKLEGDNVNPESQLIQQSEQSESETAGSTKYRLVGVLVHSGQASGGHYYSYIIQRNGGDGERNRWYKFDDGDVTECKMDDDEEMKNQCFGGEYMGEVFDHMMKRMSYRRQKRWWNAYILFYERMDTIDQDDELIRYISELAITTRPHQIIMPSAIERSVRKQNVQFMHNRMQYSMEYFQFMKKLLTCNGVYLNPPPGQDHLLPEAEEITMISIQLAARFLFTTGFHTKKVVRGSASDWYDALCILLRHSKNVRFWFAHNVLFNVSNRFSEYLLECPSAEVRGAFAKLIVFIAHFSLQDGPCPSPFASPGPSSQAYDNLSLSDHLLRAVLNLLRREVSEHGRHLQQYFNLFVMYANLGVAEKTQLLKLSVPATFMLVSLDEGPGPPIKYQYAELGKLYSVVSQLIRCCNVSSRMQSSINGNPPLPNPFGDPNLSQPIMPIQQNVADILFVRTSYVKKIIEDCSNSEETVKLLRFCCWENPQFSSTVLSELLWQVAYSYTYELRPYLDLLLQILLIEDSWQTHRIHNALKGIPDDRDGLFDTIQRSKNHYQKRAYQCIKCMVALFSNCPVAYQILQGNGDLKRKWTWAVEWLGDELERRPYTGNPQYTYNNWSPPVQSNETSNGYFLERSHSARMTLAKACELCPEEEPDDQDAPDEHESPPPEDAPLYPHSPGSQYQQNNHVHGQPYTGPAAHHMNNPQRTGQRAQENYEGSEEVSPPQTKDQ
Method in brief: as §1

UniProt O00487 = molecular target: UniProt O00487
UniProt O00487, sequence (O00487 whole entry): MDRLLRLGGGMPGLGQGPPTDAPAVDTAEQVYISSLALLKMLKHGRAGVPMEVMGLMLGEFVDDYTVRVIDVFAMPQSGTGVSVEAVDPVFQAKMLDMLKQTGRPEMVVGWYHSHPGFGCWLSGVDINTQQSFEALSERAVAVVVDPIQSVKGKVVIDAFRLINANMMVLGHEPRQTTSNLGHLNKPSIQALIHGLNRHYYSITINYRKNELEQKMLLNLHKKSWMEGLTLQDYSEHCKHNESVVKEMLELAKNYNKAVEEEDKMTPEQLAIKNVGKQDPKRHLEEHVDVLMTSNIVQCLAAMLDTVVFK
Method in brief: as §1

Measured: log2 ratio of Biotin-Ahx-Ub-VS probe labelling

Cc1cccc(C(CNC(=O)CCl)N2CCOCC2)c1.Cl (stereo not given)
inactive: USP42 -0.208 | USP46 0.086 | USP47 0.268 | USP48 -0.106 | USP5 -0.22 | USP54 -0.0536 | USP7 -0.244 | USP8 -0.417 | USP9X -0.0494 | UniProt O00487 0.181

O=C(CCl)N[C@H]1CC[C@@H](CO)CC1
inactive: USP42 0.163 | USP46 -0.593 | USP47 -0.113 | USP48 -0.534 | USP5 -0.644 | USP54 1 | USP7 -0.752 | USP8 -0.969 | USP9X -0.905 | UniProt O00487 -0.163

Cc1cccc(NC(=O)CCl)c1C
inactive: USP42 0.0545 | USP46 -0.22 | USP47 -0.266 | USP48 -0.0682 | USP5 -0.738 | USP54 -0.507 | USP7 -0.293 | USP8 -0.346 | USP9X -0.185 | UniProt O00487 -0.182
